Screens deposited in PubChem BioAssay by National Center for Advancing Translational Sciences (NCATS).
This is a sample that favours compounds with a hit; in the whole collection about 9.5% have one here.
Pf growth 96h – Primary qHTS for delayed death inhibitors of the malarial parasite plastid, 96 hour incubation. Potency, µM (series often up to 28.7 µM), for the others: at the top dose activity change, negative = inhibition, usual class: inhibitors. P. falciparum luciferase reporter growth, 96 h. AID 504834, 2011. actives 6.9% (n = 320,000); active = well fitted inhibition curve with a large enough effect; inconclusive = small, poorly fitted or top-dose-only effect, or another doubt; inactive = no such curve, though single readings can be large or run the other way; note: % is set by controls: 0 for no effect and ±100 for the full control effect
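P. falciparum expressing integrated firefly luciferase grown in erythrocytes (2% hematocrit, 0.05% parasitemia final) with compounds for 96 hours at 37 C, 5% CO2. Growth inhibition read as loss of luminescence after adding luciferase detection reagent.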
NS1 function inh – qHTS Assay for Inhibitors of Influenza NS1 Protein Function; Potency, µM (doses to about 46.1 µM), for the others: at the top dose activity, positive = more growth; actives 0.4% (n = 270,000); AID 2326, 2010; note: actives are rising curves; nearly all actives have a fitted effect of over 50% in size
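Growth recovery, yeast-based: influenza A NS1 expressed in S. cerevisiae causes slow growth, and suppressors are detected by OD600. The parent strain without NS1 is used as positive control.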
SARS PLP yeast – qHTS of Yeast-based Assay for SARS-CoV PLP; actives 0.19% (n = 330,000); S. cerevisiae expressing SARS-CoV PLpro, growth rescue; Potency, µM (highest dose often 32.9 µM), inactives show at the highest dose activity, positive = growth rescue, usual class: activators; AID 485353, 2010; note: 0% is about no effect; nearly all actives have a fitted effect of over 55% in size
RE007 growth inh – qHTS Assay for Inhibitors of the HIV-1 protein Vpr. actives 0.21% (n = 360,000). Potency, µM (highest dose often 92.2 µM), inactives show at the highest dose activity change, negative = less growth, usual class: inhibitors. S. pombe RE007 Vpr strain, BacTiter-Glo ATP luminescence, 24 h; active = well fitted falling curve with a large enough effect; inconclusive = small, poorly fitted or top-dose-only effect; inactive = no such curve, though single readings can be large or run the other way; note: % is set by controls: 0 for no effect and ±100 for the full control effect; nearly all actives have a fitted effect of over 50% in size
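Fission yeast RE007 carrying one integrated HIV-1 vpr copy, seeded at OD 0.01 in PMG+AL medium with 23 nL pinned compound. Grown 24 h at 30 degrees; viability read by BacTiter-Glo luminescence after 5 min.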
Pf growth 48h – Primary qHTS for delayed death inhibitors of the malarial parasite plastid, 48 hour incubation; actives 5.9% (n = 310,000); P. falciparum luciferase growth in erythrocytes, 48 h; Potency, µM (top dose mostly 28.7 µM), without a hit: at the highest dose activity change, negative = inhibition, hits mostly inhibitors; AID 504832, 2011; active = well fitted inhibition curve with a large enough effect; inconclusive = small, poorly fitted or top-dose-only effect, or another doubt; inactive = no such curve, though single readings can be large or run the other way; note: % is set by controls: 0 for no effect and ±100 for the full control effect
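Growth was read as firefly luciferase luminescence after a 48 h, 37 C, 5% CO2 exposure of compounds to reporter-bearing P. falciparum cultures (0.1% parasitemia, 2% hematocrit final) in Albumax-supplemented RPMI 1640.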
* hit, by the source's call; ? = inconclusive; . = no result given. Unless noted, calls come from the whole dose curve. Potency is the fitted concentration of half-maximal effect.

SMILES	Pf growth 96h	NS1 function inh	SARS PLP yeast	RE007 growth inh	Pf growth 48h
Cc1ccc(NC(=O)c2cc(-c3cc(C)c(C)cc3O)n[nH]2)cc1C	2.6µM*	-2%	1%	4%	2.1µM*
CCN1C(=O)/C(=C2/Sc3ccccc3N2CC)S/C1=N\c1ncn[nH]1	22%	12%	12%	1%	?
Cc1ccc(S(=O)(=O)N/N=C\c2ccc([N+](=O)[O-])o2)cc1C	4.1µM*	-10%	-2%	-12%	-8%
CC(C)OCCCNC(=O)c1cc(-c2cccnc2)nc2ccccc12	-4%	-2%	0%	-12%	-2%
COc1ccc(C(=O)/C=C/c2ccc(OC)c(Cn3nnc4ccccc43)c2)cc1	0.1µM*	19%	21%	26%	?
COc1ccc(CCNC(=O)CN2C(=O)COc3ccc(S(=O)(=O)N4CCOCC4)cc32)cc1OC	24%	-1%	2%	15%	-3%
CCN1CCN(c2nc(-c3ccccn3)nc3ccccc23)CC1	?	-2%	6%	-12%	?
O=C(C1=NN(c2ccccc2)C2C(=O)N(c3ccccc3)C(=O)C12)c1ccccc1 (stereo unspecified)	54%	?	-17%	19%	9%
COc1cccc(/C=N/N2CCN(Cc3ccccc3)CC2)c1O	7.4µM*	16%	12%	-21%	10%
Cc1c(C)n(C)c2ccc(C(=O)NCCCN3CCN(c4ccc(F)cc4)CC3)cc12	13%	-17%	-16%	-7%	?
COc1ccc(CCNC(=O)CCc2cc(OC)c(OC)c(OC)c2)cc1OC	?	0%	1%	-7%	.
CC(=O)NC(Cc1ccccc1)c1ccc2c(c1)OCCCO2 (stereo unspecified)	-14%	11%	-3%	19%	-7%
O=C(OCc1ccccc1)N(CCCCN(CCCNCc1ccccc1)C(=O)OCc1ccccc1)CCCNCc1ccccc1	.	.	.	53%	.
COc1c(C)cc(C(=O)C2CCCN(Cc3cccc4nccnc34)C2)cc1C (stereo unspecified)	?	3%	0%	-15%	?
COC(=O)/C(=C(O)\C=C\c1ccccc1[N+](=O)[O-])c1nc2ccccc2[nH]1	-10%	-17%	-1%	4%	0%
Cc1ccc(C2=NN(S(C)(=O)=O)C(c3cccs3)C2)cc1 (stereo unspecified)	211%	1%	1%	-28%	294%
CCc1n(CC(O)COC2CCCCC2)c2ccccc2[n+]1C (stereo unspecified)	?	-3%	0%	4%	2.6µM*
COc1ccccc1NC(=O)CSc1nc2n[nH]c(C)c2c(=N)n1-c1ccccc1Cl	6%	23%	?	1%	5.9µM*
Fc1ccc(/C=N/Nc2ncnc3nc[nH]c23)cc1F	9.3µM*	22%	1%	1%	?
O=C(O)/C=C/c1ccc([N+](=O)[O-])o1	?	.	3%	-6%	-2%
COC(=O)C[C@H]1CC[C@@H](NS(=O)(=O)c2ccc(C)cc2)[C@@H](CO)O1	.	.	.	8%	.
Cn1cc(/C=N\NC(=O)c2cccs2)c2ccccc21	5.9µM*	.	1%	-4%	111%
O=C(c1ccc(-n2cncn2)c([N+](=O)[O-])c1)N1CCN(S(=O)(=O)c2ccccc2F)CC1	11%	.	-4%	-8%	?
COC(=O)c1sc(N)c(C(=O)OC)c1CSc1nc2sc3c(c2c(=O)n1C)CCC3	1.7µM*	1%	4%	-4%	?
CC(C)CN(CC(C)C)CC(O)COc1ccccc1Br (stereo unspecified)	3.3µM*	4%	6%	0%	?
SMILES	Pf growth 96h	NS1 function inh	SARS PLP yeast	RE007 growth inh	Pf growth 48h
COc1ccc(C(CNC(=O)COc2cccc(C(F)(F)F)c2)N2CCCC2)cc1 (stereo unspecified)	12µM*	.	3%	-14%	10µM*
Cn1cccc1C(=O)Nc1nc(-c2ccccn2)cs1	15µM*	-109%	-39%	?	?
O=C(CN(C(=O)CCC(=O)Nc1nccs1)c1cccc(C(F)(F)F)c1)NCC1CCCO1 (stereo unspecified)	3%	-8%	2%	26%	12%
O=C(OCC(=O)N1CCC(Cc2ccccc2)CC1)c1ccc(O)cc1	.	.	.	-20%	.
C=C(C)CN(CC)C(=O)CSc1ccc(S(=O)(=O)N2CCN(Cc3ccccc3)CC2)cn1	8.3µM*	.	-3%	-10%	?
COc1ccc(N=Nc2n(C)c3ccccc3[n+]2C)cc1	0.52µM*	-81%	-3%	.	0.74µM*
CC(=O)N/C(=N\c1nc(C)cc(C)n1)Nc1ccc(Cl)cc1Cl	?	3%	0%	-6%	15%
Cc1ccc(-c2nc(C(Cl)Cl)c3ccccc3n2)cc1	?	5%	0%	-10%	?
Brc1nnc2n1-c1ccccc1Sc1ccccc1-2	8.3µM*	-5%	22%	1%	12µM*
C[N@@+]1(Cc2ccc(Cl)c(Cl)c2)CCC[C@@H]1c1ccc[n+](Cc2ccc(Cl)c(Cl)c2)c1	.	-5%	.	.	.
C[C@H](NC(=O)c1ncn(Cc2ccccc2)c1C(=O)N[C@@H](C)c1ccccc1)c1ccccc1	8.3µM*	.	-9%	5%	?
CC(NC(=O)C(=O)NCCN1CCN(C(=O)c2ccc([N+](=O)[O-])cc2)CC1)c1ccccc1 (stereo unspecified)	13%	1%	13%	-8%	?
CCC(=O)[C@@]1(C)[C@H](C)C[C@@H]2[C@@H]3CCC4=CC(=O)C=C[C@@]4(C)[C@H]3[C@H](O)C[C@]21C	2.6µM*	.	.	.	2.6µM*
CCOC(=O)c1c(-n2c(C)cc(C=O)c2C)sc2c1CCCC2	?	-68%	-12%	-7%	?
COc1ccc(S(=O)(=O)N2CCCCC2)cc1NC(=O)C1CC(=O)N(Cc2ccccc2)C1 (stereo unspecified)	12µM*	.	4%	3%	13µM*
C=CCSc1nnc(Cc2c(C)[nH]c3ccccc23)o1	8.3µM*	-45%	12%	8%	4%
O=C(CSc1nc2ccccc2n1CC(=O)N1CCCC1)Nc1nccs1	2.6µM*	-6%	1%	3%	-2%
O=C(CCCSc1ccc(Cl)cc1)Nc1ccccc1O	13%	-128%	-69%	35µM*	-13%
CCCn1c(C)nc2cc(Cl)c(N3CCN(c4nc(-c5ccc(C)cc5)cs4)CC3)cc21	5.2µM*	-46%	-15%	-10%	8.3µM*
CCOc1ccc(/C=N/N2CCN(Cc3ccccc3)CC2)cc1	0.74µM*	-18%	-7%	1%	24%
CCOC(=O)N1CCC(N2C(=O)c3ccc(C(=O)NCc4ccc(F)cc4)cc3C2=O)CC1	-3%	-44%	-10%	2%	46%
